Experimental data as given in PubChem BioAssay AID485297 (National Center for Advancing Translational Sciences (NCATS), 2010).
Out of some 320,000 compounds screened, about 9,100 (2.8%) were called active. Roughly 3% stayed inconclusive and do not appear here. The list comes from a sample in which actives are over-represented; it also holds similar structures and randomly drawn compounds. A number with no mark means an inactive call. The call rests on the fitted dose curve; in most records, active means well fitted activation curve with a large enough effect; inconclusive means small, poorly fitted or top-dose-only effect; inactive means no such curve, though single readings can be large or run the other way.

test: qHTS Assay for Rab9 Promoter Activators; details: Huh7 Rab9 promoter-luciferase reporter, luminescence, 24 h; series mostly up to 9.22 µM; activation, negative = inhibition: at the top concentration; further: nearly all actives have a fitted effect of over 60% in size; on activation, negative = inhibition: % of control where 0% means no effect
Procedure, shortened: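 Luciferase signal after 10 min detection reagent at ambient indicates Rab9 promoter upregulation; stably transfected Huh7 cells were treated 24 h with compound in DMSO at 37 °C, 5% CO2.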
Potency means the concentration at half of the fitted maximal effect.

Structure (SMILES) | activation, negative = inhibition | Potency
Cc1ccc(NC(=O)c2sccc2C)cc1[N+](=O)[O-] | – | 1.78 µM (active)
O=C(NCC(=O)N1CCN(c2ccccc2F)CC1)c1cccs1 | 29.4% | –
O=C(/C=C/c1ccc(N2CCOCC2)cc1)c1ccccc1 | – | 4.47 µM (active)
O=c1c2ccccc2c(-c2ccc(F)cc2)nn1-c1ccc(C(F)(F)F)cc1 | 0.147% | –
Cc1ccc(C(=O)NNC2=Nc3cc([N+](=O)[O-])ccc3OC2)cc1 | 1.55% | –
COc1ccc2nc(NC(=O)c3ccc(Br)s3)sc2c1 | – | 2.24 µM (active)
Cc1cc(C)cc(OCC(=O)Nc2ccc(N3CCOCC3)cc2N2CCOCC2)c1 | -3.26% | –
COC(=O)c1ccc(NC(=O)Nc2ccc(C)cc2)cc1 | 27.4% | –
CC1CC(C)CN(C(=O)COC(=O)c2ccc3ncsc3c2)C1 (configuration not stated) | -5.2% | –
Cc1cc(C(=O)COC(=O)CNC(=O)c2ccc(F)cc2)c(C)n1Cc1ccco1 | – | 3.16 µM (active)
COc1cc(NC(=O)c2cccs2)ccc1NC(=O)c1ccccc1Cl | 1.49% | –
COc1ccc(/C=N\NC(=O)c2sc(N)nc2C)cc1OC | 1.81% | –
C=CCn1c(C)cc(C(=O)CN2C(=O)c3ccccc3C2=O)c1C | – | 0.355 µM (active)
Cc1nnc(C)n1/N=C/c1ccc(C(C)C)cc1 | 0.524% | –
O=C(O)CCCCc1nc2ccccc2s1 | -6.84% | –
O=C1c2cccc(OCC(=O)N3N=C(c4cccs4)CC3c3ccc(F)cc3)c2CCN1Cc1ccccc1 (configuration not stated) | -3.89% | –
C=CCNc1nc(Nc2ccc(Cl)cc2)nc(OC)n1 | 14.8% | –
COc1ccccc1/C=C1\SC(=O)N(CCC(=O)N(C)C2CCS(=O)(=O)C2)C1=O (configuration not stated) | 8.24% | –
NC(=O)Cc1ccc2sc(-c3ccccc3)nc2c1 | – | 3.55 µM (active)
Cc1cc(NC(=O)c2ccco2)c(=O)n(Cc2c(F)cccc2Cl)c1 | -1.33% | –
O=C(COC(=O)c1ccc2ncsc2c1)Nc1ccc(Cl)cc1 | 1.26% | –
CCOC(=O)c1c(CNCc2ccccc2F)c2sc(C)cc2n1C | 2.34% | –
Cc1cc(C)c(CN2CCN(C(=O)Cn3ccc(NC(=O)OCc4ccccc4)nc3=O)CC2)c(C)c1 | 2.35% | –
Cc1ccc(S(=O)(=O)Nc2nc(C)cc(N/N=C/c3ccc(O)cc3)n2)cc1 | 2.57% | –

Structure (SMILES) | activation, negative = inhibition | Potency
COc1ccc(C(=O)NC(=S)Nc2ccc(Cl)cn2)cc1OC | -0.572% | –
COc1ccc(CC2c3cc(OC)c(OC)cc3CC[N+]2(C)CCC(=O)OCCCCCOC(=O)CC[N+]2(C)CCc3cc(OC)c(OC)cc3C2Cc2ccc(OC)c(OC)c2)cc1OC (configuration not stated) | -6.08% | –
O=C(OCc1ccccc1F)c1ccc2c(c1)OCCO2 | – | 3.16 µM (active)
Cc1ccc(-c2csc(NC(=O)C3=COCCO3)n2)cc1C | -1.89% | –
Cc1cccc(C)c1NC(=O)CNC(=O)c1ccc2c(c1)OCCO2 | 1.78% | –
O=C(Nc1ccc(C2CC2(Cl)Cl)cc1)c1cccc([N+](=O)[O-])c1 (configuration not stated) | – | 3.98 µM (active)
CCOC(=O)c1nc(-c2ccc3c(c2)OCO3)[nH]c1C | 20.9% | –
O=C(c1ccccc1)N1CCN(C(=O)N2CCCCC2)CC1 | 1.56% | –
Cc1cc(C)cc(OCC(=O)OCC(=O)NC2CCCC2)c1 | 0.384% | –
CC(=NCc1ccco1)C1=C(O)c2ccccc2C1=O | 27.3% | –
O=C(NCC1CCC(C(=O)O)CC1)OCc1ccccc1 (configuration not stated) | -5.42% | –
O=C(NCCc1c[nH]c2ccccc12)c1cc2ccccc2oc1=O | – | 3.98 µM (active)
Cc1cc(F)ccc1S(=O)(=O)Nc1ccc(C(=O)N(C)Cc2ccco2)cc1 | 0.153% | –
COc1ccc(C(=O)Nc2cccc(S(C)(=O)=O)c2)cc1 | -1.5% | –
COc1ccc([N+](=O)[O-])cc1-c1nc2ccccc2nc1-c1ccccc1 | 2.73% | –
CC(NC(=O)c1ccco1)C(=O)Nc1nc(-c2ccccn2)cs1 (configuration not stated) | 9.64% | –
COC(=O)CSc1nc(C)c2ccc(OC)cc2n1 | 0.128% | –
O=C(C1CC(=O)N(C2CCCC2)C1)N1CCN(c2cccc(C(F)(F)F)c2)CC1 (configuration not stated) | -9.77% | –
Cc1ccc2cc(/C=N/Nc3ccc(C(=O)O)cc3)c(Cl)nc2c1 | – | 1.26 µM (active)
CCCOc1ccc(C(=O)NCCc2ccccc2)cc1 | – | 0.447 µM (active)
O=C(c1ccc(Cl)cc1)c1cnc(Nc2ccccc2)s1 | – | 3.98 µM (active)
O=C(c1cc(COc2cccc(C(F)(F)F)c2)on1)N1CCSCC1 | 1.38% | –
O=S(=O)(NCCCCCCNS(=O)(=O)c1c(F)cccc1F)c1ccc2c(c1)OCCO2 | 0.689% | –
COc1ccc(/C=N/OCC(=O)N(Cc2ccccc2)c2ccccc2C(=O)O)cc1 | -2.72% | –

Structure (SMILES) | activation, negative = inhibition | Potency
Cc1ccc(NC(=O)c2c(NC(=O)CCC(=O)O)sc3c2CCCCC3)cc1 | -6.43% | –
CCN(CC)c1ccc2oc(=O)c(C)nc2c1 | -3.4% | –
Cc1ccc(NC(=O)Cn2c(C)csc2=O)cc1 | 6.72% | –
CSc1ccccc1-c1nnc(-c2ccc(Cl)cc2)o1 | – | 3.98 µM (active)
Cc1cc(C(=O)CSc2nc(N)cc(=O)[nH]2)c(C)n1-c1cccc(F)c1 | -19.8% | –
Cc1[nH]c2ccccc2c1SCC(=O)Nc1nccs1 | – | 4.47 µM (active)
Cc1ccc(Nc2ncnc3c2cnn3C)c(C)c1 | 4.52% | –
O=C(Nc1nc(-c2cccnc2)cs1)c1ccccc1F | – | 3.55 µM (active)
C=CC1(C)CC(=O)C2(O)C(C)(O1)C(OC(C)=O)C(O)C1C(C)(C)CCC(O)C12C (configuration not stated) | 3.8% [at 46.1 µM] | –
CC1CCCN(C(=O)CN2C(=O)c3ccccc3S2(=O)=O)C1 (configuration not stated) | – | 2.82 µM (active)
O=C(Nc1cccc(-c2nc3ncccc3o2)c1)c1ccco1 | 2.52% | –
CN1CCCC(OC(=O)COc2ccc(Br)cc2)C1 (configuration not stated) | 0.13% | –
CC[C@H](C)C(=O)N[C@H]1CCCN1C(=O)/C=C/c1ccccc1 | -2.26% | –
COc1ccc(CCNC(=O)COC(=O)c2cc(=O)c3ccccc3o2)cc1 | 1.25% | –
COc1ccc(-c2csc3nc(-c4ccccc4F)oc(=O)c23)cc1OC | -2.95% | –
Cc1c(NC(=O)CSc2nnc(-c3cccnc3)n2N)c(=O)n(-c2ccccc2)n1C | 0.783% | –
CCN(CC(=O)Nc1c(F)cccc1F)C(=O)c1cnc(C)cn1 | 0.956% | –
O=C(Nc1ccc(NC(=O)c2cccs2)cn1)c1ccco1 | – | 0.316 µM (active)
COc1ccccc1C(=O)NC(CCSC)C(=O)N1CCN(C(C)=O)CC1 (configuration not stated) | -1.78% | –
O=C(c1ccc(N2CCOCC2)c([N+](=O)[O-])c1)N1CCN(S(=O)(=O)c2cccs2)CC1 | -3.99% | –
CCOc1cc(/C=C/C(=O)OCC(=O)NCCN2C(=O)CSC2=O)ccc1OCC(C)C | 18.5% | –
CCC(CC)c1nnc(NC(=O)C2=COCCO2)s1 | 29% | –
CCCC[C@]12Cc3cc(OC)c(OC)cc3C(O1)C1=C(CC3(CCCCC3)OC1=O)O2 | -3.75% [at 1.84 µM] | –
CCc1cccc(NC(=O)COC(=O)c2cc(=O)c3ccccc3o2)c1 | -11.3% | –
